SW480 rereplic = A quantitative high throughput screen for small molecules that induce DNA re-replication in SW480 colon adenocarcinoma cells. AID 624297, 2012. SW480 DNA re-replication, Hoechst DNA content imaging, 48 h. 1.8% of 340,000 active. Potency, µM (doses to about 46.1 µM), for the others: at the highest dose re-replication activation, usual class: activators; note: % of control where 0% means no effect; nearly all actives have a fitted effect of over 55% in size
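250 cells/well; 23 nL cpd via pin tool; 48 hr, 37 C, 5% CO2; Hoechst 40 min; imager read of total nuclear intensity, ex 405/em 500-530 nm.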
KB-V1 MDR tox = qHTS assay for MDR1-selective chemotherapeutics: Primary screen using the drug-selected MDR subline cells KB-V1; KB-V1 MDR cells viability, CellTiter-Glo, 72 h; 3.4% of 400,000 active; Potency, µM (doses to about 46.1 µM), actives largely listed as cytotoxic; note: % is set by controls: 0 for no effect and ±100 for the full control effect; nearly all actives have a fitted effect of over 60% in size
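qHTS viability screen in drug-selected KB-V1 MDR cells: 72 h compound treatment at 37 degrees C, ATP luminescence end point.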
KB-3-1 tox = qHTS assay for MDR1-selective chemotherapeutics: Primary screen using the parental adenocarcinoma cell KB-3-1. AID 1347075, 2019. Potency, µM (doses to about 46.1 µM), usual class: cytotoxic. 1.4% of 400,000 active. KB-3-1 viability, CellTiter-Glo ATP luminescence, 72 h; note: % is set by controls: 0 for no effect and ±100 for the full control effect; nearly all actives have a fitted effect of over 60% in size
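Multi-concentration cytotoxicity screen in KB-3-1 cells grown in DMEM lacking phenol red with 10% FBS. After 72 h at 37 °C with compound, ATP-dependent luminescence was recorded.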
HT1080 IDH1KD tx = qHTS for induction of synthetic lethality in tumor cells producing 2HG: qHTS for the HT-1080-IDH1KD cell line; HT-1080 IDH1 knockdown viability, ATP luminescence, 48 h; Potency, µM (highest dose often 46.1 µM), inactives show at the top dose activity, negative = toxicity, usual class: cytotoxic; 2% of 360,000 active; AID 686971, 2013;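 note: 0% = DMSO wells and -100% = cell-free medium wells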
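In this qHTS, HT-1080 cells depleted of IDH1 are exposed for 48 h at 37 °C to compound titrations. Toxicity is scored from CellTiter-Glo luminescence, with DMSO as full viability and medium alone as none.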
MCF10A rereplic = A quantitative high throughput screen for small molecules that induce DNA re-replication in MCF 10a normal breast cells. 2.9% of 350,000 active. AID 624296, 2012. MCF 10A DNA re-replication, Hoechst nuclear intensity, 48 h. Potency, µM (highest dose often 46.1 µM), inactives show at the highest dose activity, positive = re-replication, actives largely listed as activators; note: % of control where 0% means no effect; nearly all actives have a fitted effect of over 50% in size
HT1080-NT tox = qHTS for induction of synthetic lethality in tumor cells producing 2HG: qHTS for the HT-1080-NT fibrosarcoma cell line | HT-1080-NT fibrosarcoma viability, CellTiter-Glo ATP luminescence, 48 h | 1.6% of 360,000 active | Potency, µM (top dose mostly 46.1 µM), for the others: at the highest dose activity, negative = less viability, hits mostly cytotoxic;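 note: NT is the 2HG producing partner of a matched IDH1 knockdown line; 0% = DMSO-treated cells and -100% = media-only wells without cells; nearly all actives have a fitted effect of over 55% in size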
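HT-1080-NT fibrosarcoma cells (2HG-overproducing), 750 cells/well in RPMI with 5% FBS, dosed after 2 h and incubated 48 h at 37C. CellTiter-Glo luminescence normalized to DMSO and no-cell wells; concentration-response curves fitted and classed.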
Starred values were filed as active, the others as inactive; i = inactive; ? = inconclusive; nt = no result shown; ! = a repeat was not active; [ ] = another dose, or the depositor's remark. A selection: hits, their analogues and other compounds. The true share with any hit is near 7.9%. Calls come from the whole dose curve; as a rule, active = well fitted curve in the direction sought with a large enough effect; inconclusive = small, poorly fitted or top-dose-only effect, or another doubt; inactive = no such curve, though single readings can be large; an effect the other way counts as inactive or inconclusive. Potency is the fitted concentration of half-maximal effect.

SMILES	SW480 rereplic	KB-V1 MDR tox	KB-3-1 tox	HT1080 IDH1KD tx	MCF10A rereplic	HT1080-NT tox
CC(C)(C)c1cc(C=C(C#N)C#N)cc(C(C)(C)C)c1O	-45%	1µM*	1.3µM*	2.1µM*	?	1.2µM*
Nc1c2c(nc3sc4c(c13)CCCCC4)CCCC2	-2%	?	29µM*	?	?	?
C[C@]12CC[C@H]3C(=CCc4cc(O)ccc43)[C@@H]1CCC2=O	-26%	8.2µM*	?	-21%	?	?
C=C1C(=O)O[C@@H]2C[C@@H](C)[C@H]3C=CC(=O)[C@]3(O)C[C@@H]12	?	i	i	-16%	?	-19%
CCOC(=O)[C@]12Cc3cc(OC)ccc3[C@H]1N(C)C(=O)c1ccccc12	nt	?	?	14%	nt	9%
COC(=O)c1ccc(COC(=O)c2nn(C)c(=O)c3ccccc23)cc1	-21%	i	i	4%	-9%	5%
O=C(c1cccc(Cl)c1)C1CCCN(Cc2cccc3cnccc23)C1 (stereo unspecified)	-99%	i	?	?	?	9.2µM*
COc1ccc(Cn2c(O)c(C=Nc3c(C)n(C)n(-c4ccccc4)c3=O)c(=O)[nH]c2=O)cc1	?	i	i	3%	?	2%
O=C(CN1CCOCC1)c1ccc2ccccc2c1	nt	i	?	nt	nt	nt
NS(=O)(=O)c1ccc(CCNc2nn3c(-c4ccc(F)c(Cl)c4)cnc3s2)cc1	nt	i	i	12µM*	nt	?
Cc1cc(-c2ccccc2)cc(C)[n+]1Cc1ccccc1	-18%[9.22 µM]	i	5.8µM*	-26%	-14%	-1%
C=C1CC2C(CC[C@]3(C)C(=O)CCC23)[C@]2(C)C=CC(=O)C=C12 (stereo partly specified)	12%	nt	nt	nt	21%	nt
COc1ccc(-c2nc(CSCC(=O)N3CCC4(CC3)OCCO4)c(C)o2)cc1OC	7%	?	i	-12%	4%	-4%
N#Cc1cc2c(nc1SCC(=O)Nc1ccc(OC(F)(F)F)cc1)C1CCN2CC1	nt	i	?	nt	nt	nt
Clc1ccc(CCC(Cn2ccnc2)Sc2c(Cl)cccc2Cl)cc1 (stereo unspecified)	-56%	21µM*	?	?	?	?
C[C@]12CC[C@H]3[C@@H](CCC4=CC(=O)CC[C@@]43C)[C@@H]1CC[C@@H]2O	-10%	3.7µM*	10µM*	-4%	7%	?
CCC(=O)O[C@H]1CC[C@H]2[C@@H]3CCC4=CC(=O)CC[C@]4(C)[C@H]3CC[C@]12C	-81%	?	i	nt	?	nt
Cc1nnc(NC(=O)c2cccn(Cc3cccc([N+](=O)[O-])c3)c2=O)s1	nt	i	i	nt	nt	nt
COCCNC(=O)c1c(NC(=O)c2ccco2)n(Cc2ccccc2)c2nc3ccccc3nc12	2.6µM*	i	i	-9%	?	-19%
N[C@H]1C[C@H]1c1ccccc1	-6%	nt	nt	nt	0%	nt
CC1CC2C(C(O)CC3(C)C(O)CCC23)C2(C)CCC(=O)C=C12 (stereo unspecified)	6%	6.5µM*	12µM*	4%	7%	4%
COCCCn1c(N)c(C(=O)OC(C)COC)c2nc3ccccc3nc21 (stereo unspecified)	3%	?	i	-3%	5%	-4%
CC1=NN(C)C(=O)C1Cc1c(F)cccc1Cl (stereo unspecified)	-54%	i	i	0%	4%	-13%
O=C(c1ccc(Cl)cc1)C1CCCN(Cc2cccc3cnccc23)C1 (stereo unspecified)	-4%	?	i	-7%	13%	-3%

High-throughput results (PubChem)
